From PubChem BioAssay (NCI) come the findings set out here.

Where “and” joins values, the source holds several entries; their conditions need not be identical. Identical values can stand only once. This is part of a sample that, as a whole, favours compounds with a hit. Of some 83,000 tested, about 20% had one in any assay.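 Plates (96-well) were seeded with cells, treated with compound at one concentration, and incubated for 48 hours before percent growth was determined.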 Unmarked numbers belong to inactive results. Calls of active or inactive are those of the source. Rule for the calls: active = growth percent below 10; inactive = the rest.

Test systems include HCT-15 colon; HT29 colon; SNB-75 CNS; SNB-19 CNS; U251 CNS; PC-3 prostate; SK-MEL-5 melanoma; UACC-62 melanoma; LOX IMVI melanoma; SK-MEL-2 melanoma; EKVX NSCLC; UO-31 renal; TK-10 renal; ACHN renal; CAKI-1 renal; A498 renal; CCRF-CEM leukemia; MOLT-4 leukemia.
Common to all, as to test: NCI-60 one-dose screen, 48 h (100 = growth as untreated, 0 = no growth, -100 = all killed)
The subject of another assay is SK-MEL-28 melanoma. The conditions noted are these: 10 µM.

With `O=[N+]([O-])c1cc(S(=O)(=O)Nc2ccccc2)ccc1Cl`, the growth in the assay with HCT-15 colon (10 µM) was 96.5%; in the assay with HT29 colon (10 µM), 101%; in the assay on SNB-75 CNS (10 µM), 69.3%; in the assay on SNB-19 CNS (10 µM) it was 95.5%; in the assay on U251 CNS (10 µM), 100%; in the assay on PC-3 prostate (10 µM), 94.3%. Moreover, the growth was 92.8% with SK-MEL-5 melanoma (10 µM); 84.7% in the assay with UACC-62 melanoma (10 µM); 77.6% in the assay with LOX IMVI melanoma (10 µM); 102% in the assay on SK-MEL-28 melanoma; 93.3% with SK-MEL-2 melanoma (10 µM); 86.1% in the assay with EKVX NSCLC (10 µM). Moreover, the growth in the assay with UO-31 renal (10 µM) is 76.7%; with TK-10 renal (10 µM), 99.1%; in the assay with ACHN renal (10 µM), 94.2%; in the assay with CAKI-1 renal (10 µM) it was 77.3%; in the assay with A498 renal (10 µM), 96.8%; in the assay on CCRF-CEM leukemia (10 µM), 85.9%. In addition, the growth with MOLT-4 leukemia (10 µM unless noted) was 89%.
Regarding `CCC(=O)Oc1ccc(/C=N/NC(N)=S)nc1`, the growth with HCT-15 colon (10 µM) was 65%; with HT29 colon (10 µM), 60.8%; in the assay with SNB-75 CNS (10 µM), 41%; in the assay with SNB-19 CNS (10 µM) it was 72.7%; in the assay on U251 CNS (10 µM), 27.3%; with PC-3 prostate (10 µM), 54.1%. Also, the growth with SK-MEL-5 melanoma (10 µM) was 31%; in the assay with UACC-62 melanoma (10 µM), 7.95% (active); in the assay on LOX IMVI melanoma (10 µM), 18.1%; with SK-MEL-28 melanoma, 79%; in the assay on SK-MEL-2 melanoma (10 µM), 53.2%; with EKVX NSCLC (10 µM), 86.3%. The growth is 29.7% with UO-31 renal (10 µM); 86.3% with TK-10 renal (10 µM); 8.62% (active) with ACHN renal (10 µM); -2.02% (active) with CAKI-1 renal (10 µM); 52% in the assay on A498 renal (10 µM); -0.545% (active) in the assay with CCRF-CEM leukemia (10 µM). Besides, in the assay with MOLT-4 leukemia (10 µM unless noted), the growth was 10.8%.
As for `CN(C)c1ccc(/C=C/c2ccnc3ccccc23)cc1N`, the growth is 59.5% with HCT-15 colon (10 µM); 58.5% in the assay on HT29 colon (10 µM); 85.8% in the assay on SNB-75 CNS (10 µM); 80.2% in the assay on SNB-19 CNS (10 µM); 66.7% with U251 CNS (10 µM); 60.4% in the assay on PC-3 prostate (10 µM). The growth with SK-MEL-5 melanoma (10 µM) is 13.6%; in the assay on UACC-62 melanoma (10 µM), 63.3%; in the assay with LOX IMVI melanoma (10 µM), 71.4%; in the assay on SK-MEL-28 melanoma, 83.8%; in the assay with SK-MEL-2 melanoma (10 µM), 67.5%; in the assay on EKVX NSCLC (10 µM) it was 52.5%. Also, the growth in the assay with UO-31 renal (10 µM) is 45.5%; with TK-10 renal (10 µM), 74.7%; with ACHN renal (10 µM), 68.6%; with CAKI-1 renal (10 µM), 60.9%; with A498 renal (10 µM) it was 62.8%; with CCRF-CEM leukemia (10 µM), 44.3%. Also, the growth with MOLT-4 leukemia (10 µM unless noted) is 54.8%.
For `S=P(N1CC1)(N1CC1)N1CC1`, the growth with HCT-15 colon (10 µM) was 106% and 84.9%; in the assay on HCT-15 colon (100 µM), 57.5%; with HT29 colon (10 µM), 99.6% and 83.1%; in the assay with HT29 colon (100 µM), 54.6%; with SNB-75 CNS (10 µM), 109% and 69%; with SNB-75 CNS (100 µM), 43.2%. Also, the growth was 102% and 101% in the assay on SNB-19 CNS (10 µM); 37.3% in the assay with SNB-19 CNS (100 µM); 105% and 84.1% in the assay with U251 CNS (10 µM); 43.7% in the assay with U251 CNS (100 µM); 97.5% and 90.9% in the assay with PC-3 prostate (10 µM); 52.7% in the assay on PC-3 prostate (100 µM). The growth with SK-MEL-5 melanoma (10 µM) was 96.9% and 92.8%; in the assay on SK-MEL-5 melanoma (100 µM) it was 48.6%; with UACC-62 melanoma (10 µM), 100% and 71.7%; in the assay with UACC-62 melanoma (100 µM) it was 37.1%; with LOX IMVI melanoma (10 µM), 99.2% and 80.5%; with LOX IMVI melanoma (100 µM) it was 33%. Also, the growth is 131% and 116% in the assay on SK-MEL-28 melanoma; 116% and 93.3% in the assay with SK-MEL-2 melanoma (10 µM); 113% in the assay with SK-MEL-2 melanoma (100 µM); 107% and 90.2% in the assay on EKVX NSCLC (10 µM); 101% in the assay on EKVX NSCLC (100 µM); 71.9% and 83.7% in the assay with UO-31 renal (10 µM). In addition, the growth in the assay with UO-31 renal (100 µM) was 39.1%; in the assay on TK-10 renal (10 µM) it was 115% and 111%; in the assay with TK-10 renal (100 µM), 98.8%; with ACHN renal (10 µM) it was 104% and 60.1%; in the assay with ACHN renal (100 µM), 8.37% (active); with CAKI-1 renal (10 µM), 91.6% and 47.4%. Besides, the growth is 2.65% (active) with CAKI-1 renal (100 µM); 122% and 69.4% in the assay on A498 renal (10 µM); 67.8% in the assay on A498 renal (100 µM); 107% and 106% in the assay with CCRF-CEM leukemia (10 µM); 21.4% with CCRF-CEM leukemia (100 µM); 98.2% and 61.8% in the assay on MOLT-4 leukemia (10 µM). The growth in the assay on MOLT-4 leukemia (100 µM) was 22.6%.
`O=C(O)c1ccccc1.[Ag]`: the growth in the assay with HCT-15 colon (10 µM) is 110%; with HT29 colon (10 µM) it was 97.9%; in the assay on SNB-75 CNS (10 µM), 110%; with SNB-19 CNS (10 µM), 105%; in the assay on U251 CNS (10 µM), 97%; with PC-3 prostate (10 µM), 86.8%. Also, the growth in the assay on SK-MEL-5 melanoma (10 µM) was 28.5%; with UACC-62 melanoma (10 µM) it was 105%; in the assay with LOX IMVI melanoma (10 µM), 17%; in the assay with SK-MEL-28 melanoma it was 106%; with SK-MEL-2 melanoma (10 µM), 122%; in the assay on EKVX NSCLC (10 µM) it was 103%. Further, the growth was 103% with UO-31 renal (10 µM); 109% in the assay with TK-10 renal (10 µM); 111% with ACHN renal (10 µM); 90.2% with CAKI-1 renal (10 µM); 15.4% in the assay with CCRF-CEM leukemia (10 µM); 102% in the assay on MOLT-4 leukemia (10 µM unless noted).
Regarding `CCC(C)(c1ccc(O)c(C)c1)c1ccc(O)c(C)c1`, the growth in the assay on HCT-15 colon (10 µM) is 99.1%; in the assay with HT29 colon (10 µM), 104%; in the assay with SNB-75 CNS (10 µM), 64.8%; in the assay on SNB-19 CNS (10 µM) it was 105%; with U251 CNS (10 µM), 94.4%; with PC-3 prostate (10 µM), 86.1%. Besides, the growth in the assay on SK-MEL-5 melanoma (10 µM) is 95.2%; in the assay on UACC-62 melanoma (10 µM), 68.9%; with LOX IMVI melanoma (10 µM) it was 104%; with SK-MEL-28 melanoma, 133%; in the assay with SK-MEL-2 melanoma (10 µM) it was 94.4%; in the assay on EKVX NSCLC (10 µM), 82.5%. The growth is 76% with UO-31 renal (10 µM); 249% in the assay with TK-10 renal (10 µM); 98.8% with ACHN renal (10 µM); 62.1% in the assay with CAKI-1 renal (10 µM); 110% with A498 renal (10 µM); 89% with CCRF-CEM leukemia (10 µM). Also, in the assay on MOLT-4 leukemia (10 µM unless noted), the growth is 130%.
